Results reported in PubChem BioAssay AID1347056 (Sanford-Burnham Center for Chemical Genomics, 2019).
The whole screen tested about 360,000 compounds, of which about 3,600 (1%) were called active.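 The calls were made as follows: active = compounds whose plate-normalised and pattern-corrected inhibition of the luciferase reporter signal at the single screening dose is 50% or more; inactive = the rest.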 The full list was thinned out, with actives kept by preference.

experiment: inhibitors of TROY-driven NF-kB signaling, primary screen, Q293 LMP1-TROYcd cells, NF-kB luciferase, uHTS (AID 1347056); conditions: Q293 LMP1-TROYcd NF-kB luciferase reporter, 4 h; at 10 µM; stronger effect = higher value

inhibition, active:
N/C(=N\OC(=O)Cc1ccc([N+](=O)[O-])cc1)c1ccccn1 71.7%
CCCc1ccc(-c2c(C)sc(NC(=O)c3ccnn3C)c2C#N)cc1 61.4%
CCN1CCN(CCNC(=O)c2ccc(/C=C3/Sc4ccccc4N(Cc4cccc(C)c4)C3=O)cc2)CC1 50.6%
COc1ccc(Nc2ncnc3ccc(Br)cc23)c(OC)c1 84.4%
CCN(CCCNC(=O)c1ccc2c(c1)NC(=O)CN2C)c1cccc(C)c1 71.7%
O=C(N/N=C/c1ccc(OC(=O)c2ccccc2Cl)cc1)c1ccc(O)cc1 54.5%
O=C(CNC(=O)OCc1ccccc1)Oc1cc2oc(=O)cc(-c3ccccc3)c2cc1Cl 50.4%
COCCn1c(C)cc(C2=NNC(=Nc3ccc(F)cc3)SC2)c1C 56.7%
CSc1ncccc1C(=O)Nc1nc2ccc(F)cc2s1 54.6%
O=C1CSC(=S)N1c1ccc(O)cc1 50.1%
O=C1/C(=C\c2ccc([N+](=O)[O-])cc2)CS(=O)(=O)C/C1=C/c1ccc([N+](=O)[O-])cc1 75%
COc1ccc(NC(=S)SC)cc1OC 55.6%
O=C(Nc1cc(C(F)(F)F)ccc1Cl)c1cc2nc3c(c(C(F)(F)F)n2n1)CCCC3 79%
Cc1ccc(C(=O)O/N=C(\N)c2ccccn2)cc1Cl 72.9%
COC(=O)c1sc(NC(=O)c2ccc(OC)cc2OC)nc1C 66.7%
Cc1cccc(CS(=O)(=O)c2ncc(Cl)c(C(=O)Nc3ccc(F)cc3)n2)c1 70.8%
CC[C@H]1CN2CCc3cc(OC)c(OC)cc3[C@@H]2C[C@@H]1C[C@H]1NCCc2cc(OC)c(OC)cc21 86%
CC(Nc1nc(C(F)(F)F)nc2ccccc12)c1cccs1 (configuration not stated) 60.8%
c1ccc(CSc2ncnc3c2sc2nc(N4CCOCC4)c4c(c23)CCCC4)cc1 60.3%
CC(C)Cn1c(N)c(C(=O)NCc2cccs2)c2nc3ccccc3nc21 51.3%
CC(C)CCN1C(=O)c2ccc(C(=O)Nc3cccc(S(N)(=O)=O)c3)cc2C1=O 63.2%

inhibition, inactive:
CCCCN1C(=S)NC[C@@H]1C(C)CC (some centres not stated) -3.76%
COc1ccc(CCN2C(=O)c3[nH]nc(-c4ccccc4O)c3C2c2ccc(C)cc2)cc1OC (configuration not stated) 22.8%
Cc1noc(C)c1C(=O)NCC1COc2ccccc2O1 (configuration not stated) 7.74%
Cc1nnc(SC(C(=O)c2ccccc2)c2ccccc2)[nH]c1=O (configuration not stated) 14.7%
O=C(Nc1ccccc1Cl)c1ccccc1S(=O)(=O)c1ccccc1[N+](=O)[O-] -26.1%
CC(=O)c1c(C)[nH]c(C(=O)COC(=O)CCOc2ccc(C)cc2)c1C 17.8%
Cc1cccc(-c2nc3ccc(C(=O)NCCN4CCN(C)CC4)cc3nc2-c2cccc(C)c2)c1 -28%
CCCN(CCC)CCNC(=O)c1cc2c(C)nc3ccccc3c2o1 -8.54%
CC1CN(C(=S)SCC(=O)c2ccccc2)CC(C)O1 (configuration not stated) -38.2%
CCOC(=O)C1(S(=O)(=O)c2ccc(Cl)cc2)CCN(Cc2ccccc2)CC1 -14.2%
Cc1nc2cc(NC(=O)CSc3nc4c(C)cccc4cc3C#N)ccc2s1 4.28%
COc1ccc(-c2noc(CNC(=O)C(C)Oc3ccccc3)n2)cc1 (configuration not stated) -22.8%
CC(=O)N1N=C(c2ccncc2)OC1(Cc1ccccc1)Cc1ccccc1 5.47%
CC(=O)c1cccc(NC(=O)C2CCN(C(=O)c3ccccc3Cl)CC2)c1 1.66%
Cc1ccc(-c2nc3ccc(Br)cn3c2Cc2ccccc2C(F)(F)F)cc1 -33.5%
Cc1cccc(C(=O)Nc2ccc3c(c2)C(=O)N(CC(C)C)C3=O)c1 -12.3%
CC(NC(=O)c1ccc(S(=O)(=O)Nc2ccccc2)cc1)c1ccc(S(N)(=O)=O)cc1 (configuration not stated) 2.55%
CN1CCN(S(=O)(=O)c2cccc(C(=O)Nc3sccc3C#N)c2)CC1 -0.51%
CC1COc2ccccc2N1C(=O)c1cccnc1Cl (configuration not stated) 8%
COc1ccc(CNS(=O)(=O)c2ccc(-c3cnc(C4CC4)o3)cc2)cc1 26%
NC(=O)C1(C(N)=O)OC1c1ccc(Cl)cc1Cl (configuration not stated) -4.3%
Cc1ccccc1CN(c1ccc(C(=O)NCC2CCCO2)cc1)S(C)(=O)=O (configuration not stated) -8.79%
CC(Oc1ccc2c(-c3ccccc3)cc(=O)oc2c1)C(=O)NC(Cc1c[nH]c2ccccc12)C(=O)O (configuration not stated) -3.69%
O=C(O)CCCC(=O)Nc1ccccc1-n1ccnc1 13%
N#CCSc1nc2c(c(=O)n1Cc1ccccc1)C1(CCCC1)Cc1ccccc1-2 3.7%
Cc1cc(C)c(NC(=O)CN2CCOCCOCCOCCOCC2)c(C)c1 3.84%
O=C(CCc1[nH]c2ccccc2c1Sc1ccccc1)N(CCO)CCO 7.74%
Cc1cccc2nc(CSc3nc4[nH]ncc4c(=O)n3-c3cccc(Cl)c3)cc(=O)n12 35.3%
CCN(CC)CCNC(=O)c1ccc(NS(=O)(=O)c2ccc3c(c2)OCCO3)cc1 16.6%
O=C(COC(=O)c1ccccn1)NNC(=O)c1ccc([N+](=O)[O-])cc1 -4.92%
COc1cccc(NC(=O)N(C)C[C@@H]2Oc3ncc(Br)cc3C(=O)N([C@@H](C)CO)C[C@H]2C)c1 -0.54%
Cc1cccc(NC(=O)/C=C/c2ccc3c(c2)OCO3)n1 -33.1%
Cc1ccc(C)c(C(=O)COC(=O)Cn2[nH]c(=O)c3ccccc3c2=O)c1 -0.89%
O=C(CNCc1ccc(F)cc1)Nc1ccccc1-c1ccccc1 25.9%
O=C1c2ccccc2C(=O)N1CCC(c1ccccc1)c1ccco1 (configuration not stated) -65.2%
COC(=O)[C@H](Cc1ccccc1)NC(=O)[C@@H]1C[C@H]1[C@@H](NC(=O)OCc1ccccc1)c1ccccc1 5.51%
Cc1ccc(SCC(=O)Nc2ccc3c(c2)OCCO3)cc1 -62.5%
CCOc1ccc(/C=C(/NC(=O)c2ccccc2)C(=O)NCCC(=O)O)cc1 4.42%
COc1cc(/C=C(/NC(=O)c2ccc(Cl)cc2Cl)C(=O)O)cc(OC)c1OC 18.8%
S=C(NCc1ccco1)Nc1ccc2c(c1)OCCO2 8.28%
Nc1nc(NCc2ccccc2)n(-c2ccccc2)n1 11.4%
Cc1cccc(OC(C)C(=O)N2CCc3ccccc3C2)c1 (configuration not stated) -6.07%
CN(C)C(=O)c1ccc2c(c1)C1C3CCC(C3)C1C(c1ccccc1)N2 (configuration not stated) -1.11%
COc1cc(N2C(=O)CSC2=S)cc(OC)c1OC 33.1%
CSCCNCc1cn(-c2ccc(F)cc2F)nc1-c1ccccc1C 1.03%
CC(C)(CNC(=O)CNC(=O)C1CCCCC1)N1CCOCC1 6.69%
CN1CCN(c2ccc(NC(=O)c3ccc4c(c3)OCCO4)cc2Cl)CC1 22.3%
CCN(C(=O)CSc1nnnn1-c1ccccc1OC)C1CCS(=O)(=O)C1 (configuration not stated) -12.8%
Nc1nc(Br)c2ccccc2c1-c1ccc(F)cc1 14.8%
Cc1cc(Cl)c(S(=O)(=O)NCC2CCCO2)cc1OCC(N)=O (configuration not stated) -1.29%
Cc1ccc(N2CCN(c3ccc([N+](=O)[O-])cn3)CC2)c(C)c1 5.6%
CC(OC(=O)c1ccccc1NCCO)C(=O)Nc1ccnn1C(C)C (configuration not stated) 4.88%
O=C(CC1CCCCC1)NCc1ccc(F)cc1 -30.5%
CCn1c(SCc2cccc(C(=O)O)c2)nnc1-c1ccc(Cl)cc1 6.17%
Cc1noc(C)c1C(=O)NC(C)c1ccc2c(c1)OCO2 (configuration not stated) 1.6%
COCCOC(=O)c1c(C)oc2cc(Br)c(OCC(N)=O)cc12 9.46%
CC(=O)Nc1cccc(C(=O)OCC(=O)NCc2cc(C)c(O)c(C)c2)c1 -29%
COc1ccc(/C(C)=N/N2CCOCC2)c(O)c1 6.68%
S=C(NCCCc1cnc[nH]1)NCCCN(Cc1ccc(Cl)c(Cl)c1)c1ccc(Br)cn1 8.84%
CC(=O)Nc1ccc(/C(C)=N/NC(=O)CN(c2ccccc2Br)S(C)(=O)=O)cc1 8.85%
CCOC(=O)c1cc(C)sc1NC(=O)C1CCC1 12.2%
C=C(C)C1CC=C(C)/C(=N/NC(=O)CCCNc2cccc(C)c2)C1 (configuration not stated) 5.76%
CCOC(=O)CCCNC(=O)CN1C(=O)NC(CCc2ccccc2)C1=O (configuration not stated) -5.07%
Cn1cc(CNC(=O)c2ccc(OC3CCN(Cc4ccccn4)CC3)cc2)cn1 -10.1%
COc1ccccc1C(=O)NC(=S)Nc1ccc(N2CCOCC2)cc1 30.2%
COc1ccc(N(CC(=O)Nc2cc(OC)cc(OC)c2)S(=O)(=O)c2c(C)n[nH]c2C)cc1 -9.7%
CCc1ccc(NC(=O)C(C)OC(=O)/C=C/c2cccc([N+](=O)[O-])c2)cc1 (configuration not stated) 7.86%
COc1ccccc1NC(=O)N1CCCC1C(=O)NCc1cccs1 (configuration not stated) 7.15%
COc1cccc2cc(C(=O)N(C)C)c(=O)oc12 11%
CC(=O)c1ccc(NC(=O)C(C)OC(=O)c2ccc(NS(=O)(=O)c3ccc4[nH]c(=O)[nH]c4c3)cc2)cc1 (configuration not stated) -12.5%
Cc1cccc(C(=O)OC(C)CN2CCCC2)c1 (configuration not stated) 17.2%
